According to PubChem BioAssay AID2685 (National Center for Advancing Translational Sciences (NCATS), 2010):
In all, about 320,000 compounds went through this assay and about 2,100 (0.66%) were called active. About 53% were inconclusive and are not listed. Calls follow the shape of the dose curve; as a rule, active = well fitted inhibition curve with a large enough effect in the signal ratio, with a control signal flat (not every such curve was filed as active); inconclusive = small, poorly fitted or top-dose-only effect, or effect the other way, or a change in a side signal; inactive = flat fitted curve, though single readings scatter; the % refers to the signal ratio. Many of the other results were omitted from the sample, so actives are more common in it than they were.

assay: qHTS Assay for Lipid Storage Modulators in Drosophila S3 Cells; conditions: BODIPY lipid droplet fluorescence, 18-24 h, cells fed with added oleic acid; cell number change: measured here: cell count max response; series mostly up to 46.1 µM;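 as to cell number change: cells counted by Cell Tracker Red CMTPX staining in the red channel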
How it was run: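 Laser-scanning cytometry quantifies lipid droplet accumulation (500–530 nm total intensity; droplet/cell object ratio) in oleic acid-fed (400 uM added) Drosophila S3 cells treated with a concentration series. 20 uM Triacsin C defined 100% inhibition.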
Potency is read from the fitted curve at half-maximal effect.

Row | SMILES | Potency | cell number change [%]
1 | Cc1nn(-c2ccccc2)c(Cl)c1/C=C1/C(=N)N2N=C(C(C)C)SC2=NC1=O | inactive | 10.8
2 | COc1ccc(/C=N/N=C2/NC(=O)C(c3ccccc3)(c3ccccc3)S2)cc1 | 16.4 µM (active) | 1.45
3 | O=C(Nc1ccc(F)cc1)c1ccccc1 | inactive | –
4 | N#C/C(=C\c1c[nH]c2ccccc12)c1nnc2n1CCCCC2 | inactive | 6.3
5 | Clc1ccc(CNC2CCCC2)c(Cl)c1 | inactive | -13.9
6 | Cc1ccc(Cl)cc1NC(=S)N(CCN(C)C)C(C)c1ccccn1 (stereo unspecified) | inactive | 25.6
7 | Cc1noc(C)c1CCC(=O)NC1CCCN(Cc2ccc(CC(C)C)cc2)C1 (stereo unspecified) | inactive | –
8 | COCCNC(=O)Cn1c(=O)n(CCCC(=O)NCc2ccc3c(c2)OCO3)c(=O)c2sccc21 | inactive | 7.14
9 | CCOC(=O)c1cc(C)n(S(=O)(=O)c2ccc(C)cc2)c1C | inactive | -10.7
10 | CSc1cccc(NC(=O)C2CCN(S(=O)(=O)c3ccc4c(c3)NC(=O)CO4)CC2)c1 | inactive | –
11 | CCCc1cc(=O)oc2c(C)c(OCC(=O)NCCCN3CCOCC3)ccc12 | inactive | 7.37
12 | O=C(CSc1nnc(Nc2ccccc2F)s1)NC1CCCC1 | 11.6 µM (active) | -17.4
